Compound activity from PubChem.
PINK1 expr mod: A Quantitative High throughput Screen to Identify Chemical Modulators of PINK1 Expression | PINK1 immunofluorescence, high-content cytometry, 24 h | Potency, µM (titrated, usually from 76.6 µM), inactives show top-dose activation (PINK1 increase), most hits filed as activators | 410,000 tested, 0.2% active; active = well fitted activation curve with a large enough effect; inconclusive = small, poorly fitted or top-dose-only effect; cell line not stated here; note: potency is the fitted concentration of half-maximal effect; % of control where 0% means no effect; nearly all actives have a fitted effect of over 65% in size
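Decision-based qHTS: stable cells, 24 h exposure to five compound concentrations, CCCP as control. Fixed cells stained for PINK1 plus nuclear, mitochondrial and cell markers, cytometer read.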
Vif-A3G inh: qHTS for Inhibitors of Vif-A3G Interactions: qHTS | HeLa A3G-eYFP + Vif (tagged APOBEC3G with the HIV-1 protein that degrades it), YFP fluorescence, overnight | DNA dC->dU-editing enzyme APOBEC-3G (Homo sapiens), Q9HC16 | AID 602310, 2012 | Potency, µM (titrated, usually from 46.1 µM), inactives show at the top dose activity, negative = active, usual class: inhibitors | 410,000 tested, 0.076% active; note: potency is the fitted concentration of half-maximal effect; % is set by controls: 0 for no effect and ±100 for the full control effect; nearly all actives have a fitted effect of over 60% in size
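HeLa cells stably expressing Vif and C-terminally eYFP-tagged A3G, seeded overnight at 37 deg C, then exposed to compound by pintool overnight at 37 deg C. Rise in yellow fluorescence (Ex 488/Em 500-530, Acumen) marks blocked Vif-driven A3G degradation.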
TRPML1 blocker: qHTS for Inhibitors of the Human Mucolipin Transient Receptor Potential 1 (TRPML1) | 390,000 tested, 0.02% active | activity change, negative = inhibition, % (test concentration not listed) | TRPML1-inducible cells, Ca2+ dye fluorescence, FDSS; hits give low values; inhibition of EC80 agonist-evoked calcium signal | AID 624415, 2012; in the data active = activity change below about -50%; inconclusive = between about -30% and that limit;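 note: stimulus is agonist 54-4 at its EC80 concentration; % is set by controls: 0 for no effect and ±100 for the full control effect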
Target sequence (Q9GZU1 whole entry, looked up): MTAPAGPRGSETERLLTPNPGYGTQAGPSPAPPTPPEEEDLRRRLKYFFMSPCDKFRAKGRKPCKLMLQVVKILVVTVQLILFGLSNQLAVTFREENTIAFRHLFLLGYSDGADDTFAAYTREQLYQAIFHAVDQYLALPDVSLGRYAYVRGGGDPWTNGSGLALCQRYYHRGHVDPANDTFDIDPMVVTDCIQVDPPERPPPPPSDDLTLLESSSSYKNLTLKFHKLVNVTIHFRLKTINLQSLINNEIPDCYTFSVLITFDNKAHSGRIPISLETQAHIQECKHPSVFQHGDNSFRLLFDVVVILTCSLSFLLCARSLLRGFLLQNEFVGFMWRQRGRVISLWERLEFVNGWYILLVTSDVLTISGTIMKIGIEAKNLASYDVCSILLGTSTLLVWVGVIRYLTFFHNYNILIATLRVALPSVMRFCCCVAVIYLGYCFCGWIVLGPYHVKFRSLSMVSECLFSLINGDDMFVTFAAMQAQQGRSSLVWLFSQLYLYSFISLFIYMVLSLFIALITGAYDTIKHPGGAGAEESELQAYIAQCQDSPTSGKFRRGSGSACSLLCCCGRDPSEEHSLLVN
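Tet-induced TRPML1-DL cells loaded with Ca8 no-wash calcium dye were read kinetically on FDSS. Compound addition was followed by EC80 agonist 54-4 (4 uM final); inhibition was read over 110 s.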
TRPML1 ag: qHTS for Agonists of the Human Mucolipin Transient Receptor Potential 1 (TRPML1); TRPML1-expressing cells, Ca2+ dye fluorescence, FDSS; 410,000 tested, 0.12% active; activation, % (no concentration beside the values); in the data active = activation above about 50%; inconclusive = mostly about 30% to 49%; note: 0% is about no effect
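Tet-induced TRPML1-DL cells, 1,500 per well, cultured overnight, were loaded with a no-wash Ca2+ dye for 45–90 min. Calcium fluorescence was recorded on the FDSS for 110 s after compound addition, before the EC80 agonist (4 uM 54-4) was added.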
Vif-APOBEC3F blk: qHTS for Inhibitors of Vif-A3F Interactions: qHTS. HeLa A3F-eYFP + Vif (tagged APOBEC3F with the HIV-1 protein that degrades it), YFP fluorescence increase. Potency, µM (titrated, usually from 46.1 µM), inactives show at the highest dose activity, negative = active. 390,000 tested, 0.2% active; note: potency is the fitted concentration of half-maximal effect; % of control where 0% means no effect; nearly all actives have a fitted effect of over 65% in size
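HeLa cells stably expressing Vif plus C-terminally eYFP-tagged A3F were seeded, incubated overnight at 37 deg C, dosed with compound, incubated overnight again at 37 deg C. Yellow fluorescence (Ex 488/Em 500-530) reported blocked Vif-mediated A3F-eYFP degradation.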
* marks the source's active call; other numbers are inactive results; i = inactive; ? = inconclusive; / = no result given. Shown are actives, neighbours in structure and some others; about 0.52% of the full set was active somewhere. Unless noted, calls come from the whole dose curve; as a rule, active = well fitted curve in the direction sought with a large enough effect; inconclusive = small, poorly fitted or top-dose-only effect, or another doubt; inactive = no such curve, though single readings can be large; an effect the other way counts as inactive or inconclusive.

SMILES	PINK1 expr mod	Vif-A3G inh	TRPML1 blocker	TRPML1 ag	Vif-APOBEC3F blk
CC1C/C(=N/Nc2nc3ccccc3[nH]2)CC(C)(C)C1 (centres undefined)	5%	0%	12	0	0%
CCN(CC)c1ccc(/C=N/N2C(=O)c3ccccc3C2=O)cc1	0%	-2%	14	1	4%
CCCOc1ccc(Cc2nn3c(=O)/c(=C/c4ccco4)sc3nc2=O)cc1	-1%	1%	0	50*	-3%
Cn1c(/C=C/c2ccc([N+](=O)[O-])o2)nc2ccccc2c1=O	7%	2.8µM*	-17	0	11µM*
Cc1c(C(=O)OC/C(O)=C(\C#N)c2nc3ccccc3[nH]2)oc2ccccc12	2%	?	-15	-1	22µM*
Cc1ccc(CNC(=O)c2ccc(Cn3c(=O)c4ccccc4n(CC(=O)Nc4ccc(C)cc4)c3=O)cc2)cc1	3%	-6%	10	0	-8%
CC1=C/C(=C\C=C(C#N)C#N)N(C)c2ccccc21	?	1.8µM*	47	18	?
Cc1occc1C(=O)Nc1cccc(-c2nc(CNC(=O)c3cccc(C#CC(C)(C)O)c3)c(C)o2)c1	3%	/	/	/	/
CCOC(=O)/C(=C/C=C1\Sc2ccccc2N1CC)C(C)=O	2%	?	4	80*	i
Cc1ccc(Nc2nnc(SC/C(O)=C(\C#N)c3nc4ccccc4[nH]3)s2)c(C)c1	0%	-1%	14	0	-30%
Cc1cc(C)cc(NC(=O)c2sc3nc(-c4cc5ccccc5oc4=O)[nH]c(=O)c3c2C)c1	0%	3%	-50*	0	?
COc1ccc(-n2cc(-c3ccccc3)c3c(NCCc4ccc(OC)c(OC)c4)ncnc32)cc1	1%	3%	-9	1	1%
CN1CCc2c(sc3c2C(=O)NC(c2ccco2)N3)C1 (centres undefined)	?	-9%	-4	1	-5%
Cc1cc(/C=C2\SC(=S)N(C)C2=O)c(C)n1-c1ccc(O)cc1	?	?	/	/	25µM*
CN1/C(=C\C=O)C(C)(C)c2ccccc21	2%	-5%	4	1	-5%
Cn1c(N2CCN(C(c3ccccc3)c3ccccc3)CC2)nc2c1c(=O)[nH]c(=O)n2C	-2%	-3%	15	2	0%
O=C(Cn1cnc2ccccc21)OCC(=O)N1CCCCC1	1%	0%	-6	1	4%
CCNc1ccc(-c2nc(-c3ccncc3)no2)cc1[N+](=O)[O-]	14µM*	4%	-4	0	1%
O=C(O)c1ccc(N2C(=O)CC(SC(=Nc3ccccc3)Nc3ccccc3)C2=O)cc1 (centres undefined)	6%	0%	7	0	4%
O=C1C(Cl)=C(NCCc2ccccc2)C(=O)c2ccccc21	1%	13µM*	11	1	8.9µM*
O=C(OCc1ccc(F)cc1)c1ccc2c(c1)-c1ccccc1C2=O	0%	0%	32	-1	-6%
CC(=O)N1c2ccc(S(=O)(=O)N3CCCCC3)cc2CC1C(=O)NCc1ccccc1C (centres undefined)	0%	0%	2	0	-8%
CC(=O)Nc1ccc(S(=O)(=O)N2CCCc3ccccc32)cc1	3.2µM*	?	-8	0	-4%
O=C(NNC(=O)c1ccc(-c2ccc([N+](=O)[O-])cc2)o1)c1ccncc1	0%	3%	-6	1	4%
COC(=O)c1c(N)c(C#N)c2n1CCCCC2	8.9µM*	1%	-1	0	-5%
Cc1ccccc1NC(=O)Nc1nnc(N(C)Cc2ccccc2)s1	0%	4%	20	1	1%
CCOC(=O)c1ccc(Nc2nc3ccccc3nc2NS(=O)(=O)c2ccc(Cl)cc2)cc1	1%	-27%	6	1	7.1µM*
